Experimental data reported in PubChem BioAssay (EPA / NIEHS).
Where “and” joins values, the source holds several entries; their conditions need not be identical. Equal entries are not always repeated. Some compounds were tested as several samples or in several runs, with calls that do not always agree. Calls of active or inactive are those of the source. Rule for the calls: active = hit-call score of the fitted dose curve at least 0.9, where 1 is the maximum; inactive = score below 0.9.

Read-out: Plasminogen Activator Inhibitor-1 (PAI1), SERPINE1 (gene 5054)
Experiment: BSK_BF4T_PAI1: BioMAP Diversity Plus: BF4T Assay for Plasminogen Activator Inhibitor-1 (PAI1) Biomarker Activity (AID 2284273)
Details: primary human bronchial epithelial cells with fibroblasts
Experimental: BSK_BF4T is a cell-based, multiplexed-readout assay that uses bronchial epithelial cells and dermal fibroblasts, a human vascular primary cell, with measurements taken at 24 hours after chemical dosing in a microplate: 96-well plate.BSK_BF4T_PAI1 is an assay component measured in the BSK_BF4T assay. It measures PAI-1 antibody related to regulation of gene expression using ELISA technology.Data from the assay component BSK_BF4T_PAI1 was analyzed at the endpoint, BSK_BF4T_PAI1, in the positive analysis fitting direction relative to DMSO as the negative control and baseline of activity. Using a type of binding reporter, gain or loss-of-signal activity can be used to understand protein changes. To generalize the intended target to other relatable targets, this assay endpoint is annotated to the 'cytokine' intended target family, where the subfamily is 'plasmogen activator inhibitor'.
The levels of cell surface (or secreted, indicated by the prefix "s") biomarker endpoints were measured by ELISA. Overt cytotoxicity to cells in confluent adherent cultures (all systems other than the BT system) was assessed by measuring total protein levels using sulforhodamine B (SRB) staining in parallel cultures at the time of biomarker measurements, indicated as SRB endpoints. For proliferation assays for adherent cell types, individual cell types are cultured at sub-confluence and relative cell numbers quantified by SRB staining at time points optimized for each system (48 h: 3C and CASM3C systems; 72 h: BT and HDF3CGF systems; 96 h: SAg system). SRB was performed by staining cells with 0.1% SRB after fixation with 10% TCA and reading wells at 560 nm.Viability and proliferation of PBMC (T cells) was quantified by Alamar Blue reduction for the SAg and BT systems. For PBMC viability (referred to as PBMC Cytotoxicity within the assay endpoint names), cells were plated (75,000/well in a 96-well plate) and then chemical samples added for 1 h before addition of activators, SEB and TSST-1 (20 ng/mL final concentration each). Cells were incubated for 90 h. Then, Alamar Blue (20 uL/well) (Invitrogen, Cat DAL1100) was added for 6 h, and the plates were read with a fluorescence microplate reader at 546/580 nm (excitation/emission). For PBMC proliferation, cells were plated and activated as above but incubated for only 16 h prior to addition of Alamar Blue. Plates were read after 6 h.

Row | SMILES | outcome | AC50
1 | FC(F)(F)C(F)(F)C(F)(F)C(F)(F)C(F)(F)C(F)(F)C(F)(F)C(F)(F)CCS | inactive | 
2 | FC(F)(Br)C(F)(F)C(F)(F)C(F)(F)C(F)(F)C(F)(F)Br | inactive | 
3 | O=C(O)C(F)(OC(F)(F)C(F)(OC(F)(F)C(F)(OC(F)(F)C(F)(F)C(F)(F)F)C(F)(F)F)C(F)(F)F)C(F)(F)F (stereo not given) | inactive | 
4 | O=C(O)C(F)(F)C(F)(F)C(F)(F)C(F)(F)F | inactive | 
5 | FC(F)(F)C(F)(F)C(F)(F)N(C(F)(F)C(F)(F)C(F)(F)F)C(F)(F)C(F)(F)C(F)(F)F | inactive | 
6 | OCC(F)(F)C(F)(F)C(F)(F)C(F)(F)C(F)(F)C(F)(F)F | inactive | 
7 | O=C(O)C(F)(F)C(F)(F)C(F)(F)F | inactive | 
8 | NC(=O)C(F)(F)C(F)(F)C(F)(F)C(F)(F)F | inactive | 
9 | O=C(O)C(F)(F)C(F)(F)OC(F)(F)F | inactive | 
10 | O=S(=O)(OCCOC(F)(F)F)C(F)(F)F | inactive | 
11 | Cc1ccc(S(=O)(=O)OCC(F)(F)C(F)(F)C(F)(F)C(F)(F)C(F)(F)C(F)F)cc1 | inactive | 
12 | FC(F)(I)C(F)(F)C(F)(F)C(F)(F)I | inactive | 45.8 µM (active) and 47.3 µM (active)
13 | O=C(O)C(F)(F)C(F)(F)C(F)(F)C(F)(F)C(F)(F)C(F)(F)C(F)(F)C(F)(F)Cl |  | 44.8 µM (active) and 42.7 µM (active)
14 | FC(F)(F)C(F)(F)C(F)(F)C(F)(F)C(F)(F)C(F)(F)C(F)(F)Br | inactive | 
15 | C=CC(=O)OCC(F)(F)C(F)(F)C(F)(F)C(F)(F)C(F)(F)C(F)(F)C(F)(F)F | inactive | 
16 | OCCCC(F)(F)C(F)(F)C(F)(F)F | inactive | 
17 | CCO[Si](CCC(F)(F)C(F)(F)C(F)(F)C(F)(F)C(F)(F)C(F)(F)F)(OCC)OCC | inactive | 
18 | CCCCCCCCC(F)(F)C(F)(F)C(F)(F)C(F)(F)C(F)(F)C(F)(F)F | inactive | 
19 | O=C(O)C(F)(F)C(F)(F)C(F)F | inactive | 
20 | O=C(O)C(F)(F)C(F)(F)C(F)(F)C(F)(F)C(F)(F)C(F)(F)C(F)(F)C(F)(F)C(F)(F)C(F)(F)C(F)(F)C(F)(F)F | inactive | 

Row | SMILES | outcome | AC50
21 | O=C(O)C(F)(F)C(F)(F)C(F)(F)C(F)(F)C(F)(F)C(F)(F)C(F)(F)C(F)(F)C(F)(F)C(F)F |  | 39.7 µM (active) and 30 µM (active)
22 | FC1CC(F)(F)C(F)(F)C1(F)F (stereo not given) | inactive | 
23 | C=C(C)C(=O)OCCC(F)(F)C(F)(F)C(F)(F)C(F)(F)C(F)(C(F)(F)F)C(F)(F)F | inactive | 
24 | O=C(O)C(F)(OC(F)(F)C(F)(OC(F)(F)C(F)(F)C(F)(F)F)C(F)(F)F)C(F)(F)F (stereo not given) | inactive | 
25 | O=S(=O)(O)C(F)(F)C(F)(F)C(F)(F)C(F)(F)C(F)(F)C(F)(F)C(F)(F)F | inactive | 
26 | N=C(N)C(F)(F)C(F)(F)C(F)(F)C(F)(F)C(F)(F)C(F)(F)C(F)(F)F | inactive | 
27 | C=CC(F)(F)C(F)(F)C(F)(F)C(F)(F)C(F)(F)C(F)(F)C(F)(F)C(F)(F)F | inactive | 
28 | OCC(F)(F)C(F)(F)C(F)(F)C(F)F | inactive | 
29 | O=S(=O)(OCC(F)F)C(F)(F)F | inactive | 
30 | FC(F)(F)C(F)(F)CNCC(F)(F)C(F)(F)F | inactive | 
31 | C=CC(F)(F)C(F)(F)C(F)(F)C(F)(F)C(F)(F)C(F)(F)C(F)(F)C(F)(F)C=C | inactive | 
32 | C=C(C)C(=O)OCC(F)(F)C(F)(F)C(F)(F)F | inactive | 
33 | FC(F)(F)C(F)(F)C(F)(F)C(F)(F)C(F)(F)C(F)(F)CCS | inactive | 
34 | O=C(CC(=O)C(F)(F)C(F)(F)F)C(F)(F)F | inactive | 
35 | O=C(O)C=C(C(F)(F)F)C(F)(F)F | inactive | 
36 | FC(F)(F)C(F)(F)C(F)(F)C(F)(F)C(F)(F)C(F)(F)C(F)(F)I | inactive | 
37 | O=C(O)C(F)(F)C(F)(F)F | inactive | 
38 | OCCCC(F)(F)C(F)(F)C(F)(F)C(F)(F)C(F)(F)C(F)(F)C(F)(F)F |  | 47.5 µM (active) and 39.4 µM (active)
39 | FC(F)(F)C(F)(F)C(F)(F)C(F)(F)CCI | inactive | 
